The values below come from PubChem BioAssay (EPA / NIEHS).

Inconclusive results are not listed. Active and inactive are the calls of the source. Rule for the calls, unless noted: active = hit-call score of the fitted dose curve at least 0.9, where 1 is the maximum; inactive = score below 0.9.

Test [1] in a line: ATG_NF_kB_CIS: Attagene CIS-FACTORIAL HepG2 Assay for human Nuclear Factor Kappa B (NF-kB) (AID 2282991). The settings on record: HepG2 Attagene cis-factorial NF-kB reporter mRNA; actives raise or lower the signal. An outline of the steps:
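After 24 h compound incubation, transfected HepG2 cells yield total RNA; reporter cDNA is PCR-amplified, end-labelled with 6-FAM, HpaI-digested and analysed on a genetic analyser. Endogenous factor activity, DMSO-referenced bidirectional fit.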

Test [2] can be described thus: ATG_NRF2_ARE_CIS: Attagene CIS-FACTORIAL HepG2 Assay for human Nuclear Factor Erythroid 2 Related Factor 2 (NFR2) response to Antioxidant Response Elements (ARE) (AID 2282992). The note with it: HepG2 Attagene ARE/NRF2 reporter, transcription factor activity; actives raise or lower the signal. An outline of the steps:
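Endogenous transcription factor activity read out as reporter transcript levels (RT-PCR plus capillary electrophoresis, fluorescence) in transiently transfected HepG2 cells. Measured at 24 h after dosing; gain or loss of signal fitted versus DMSO.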

The nature of test [3]: ATG_Oct_MLP_CIS: Attagene CIS-FACTORIAL HepG2 Assay for human Octamer-Binding Transcription Factor (Oct) (AID 2282993). The settings on record: HepG2 Attagene cis-factorial Oct reporter, mRNA; actives raise or lower the signal. An outline of the steps:
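Readout is reporter transcript level from RT-PCR with fluorescent primer extension and capillary electrophoresis, fitted in both directions against DMSO. Transfected HepG2 reporter units report endogenous factor activity after 24 h dosing.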

Test [4] concerns the target Cellular tumor antigen p53 (Homo sapiens) (UniProt P04637). Nature of the test: ATG_p53_CIS: Attagene CIS-FACTORIAL HepG2 Assay for human p53 Transcription Factor (AID 2282994). The settings on record: HepG2 p53 cis-element reporter, Attagene mRNA; actives raise or lower the signal. An outline of the steps:
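Endogenous p53 activity read in transiently transfected HepG2 from a cis-element-driven reporter transcript after 24 h exposure. RNA reverse-transcribed, PCR-amplified, fluorescently labelled and sized by capillary electrophoresis; gain or loss fitted against DMSO baseline.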

Test [5] has as its target Peroxisome proliferator-activated receptor gamma (Homo sapiens) (UniProt P37231). Nature of the test: ATG_PPARg_TRANS: Attagene TRANS-FACTORIAL HepG2 Assay for human Peroxisome Proliferator-activated Receptor-gamma (PPARg) (AID 2283007; active = hit-call score of the fitted dose curve at least 0.9, where 1 is the maximum). The gist of the method: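 Liver-derived HepG2 cells expressing an exogenous NR-Gal4 chimera alongside GAL4-UAS reporter genes; 24 h exposure. Fluorescence of reporter RT-PCR products, separated by capillary electrophoresis, gives mRNA induction relative to DMSO.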

The target of test [6] is Nuclear receptor subfamily 1 group I member 2 (Homo sapiens) (UniProt O75469). Nature of the test: ATG_PXR_TRANS: Attagene TRANS-FACTORIAL HepG2 Assay for human Pregnane X Receptor (PXR) (AID 2283008; active = hit-call score of the fitted dose curve at least 0.9, where 1 is the maximum). The gist of the method: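 Transactivation by exogenous PXR–GAL4 fusion measured as reporter transcript induction after 24 h compound treatment of transfected human HepG2 cells. Read-out via RT-PCR and capillary electrophoresis of labelled fragments, fitted upward relative to DMSO.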
Sequence of Nuclear receptor subfamily 1 group I member 2 (Homo sapiens) (O75469 whole entry, looked up, the tested form may be a part): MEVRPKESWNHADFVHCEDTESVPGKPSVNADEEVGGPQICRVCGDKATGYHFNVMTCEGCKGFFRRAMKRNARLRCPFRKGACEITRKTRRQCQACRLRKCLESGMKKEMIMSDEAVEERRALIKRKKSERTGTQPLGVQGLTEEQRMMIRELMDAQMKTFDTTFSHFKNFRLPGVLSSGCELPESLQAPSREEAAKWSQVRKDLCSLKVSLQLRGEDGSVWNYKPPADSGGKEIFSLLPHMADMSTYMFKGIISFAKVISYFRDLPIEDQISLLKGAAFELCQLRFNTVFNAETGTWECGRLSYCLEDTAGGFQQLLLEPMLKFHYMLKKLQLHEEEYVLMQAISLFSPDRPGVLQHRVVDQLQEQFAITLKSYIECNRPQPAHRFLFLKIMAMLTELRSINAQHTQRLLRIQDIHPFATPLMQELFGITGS

For test [7], the target named is Retinoic acid receptor RXR-alpha (Homo sapiens) (UniProt P19793). Description: ATG_RXRa_TRANS: Attagene TRANS-FACTORIAL HepG2 Assay for human Retinoid X Receptor alpha (RXRa) (AID 2283012; active = hit-call score of the fitted dose curve at least 0.9, where 1 is the maximum). An outline of the steps:
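Read-out: fluorescent reporter-transcript fragments quantified by capillary electrophoresis after RT-PCR. Transiently transfected HepG2 cells carrying GAL4-UAS reporters and NR-GAL4 chimeras were exposed to chemical for 24 h; activity scored as increase over DMSO.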

The target of test [8] is human Retinoic Acid Receptor beta (RARb), RARB (gene 5915) (UniProt P10826). Nature of the test: ATG_RARb_TRANS: Attagene TRANS-FACTORIAL HepG2 Assay for human Retinoic Acid Receptor beta (AID 2283004; active = hit-call score of the fitted dose curve at least 0.9, where 1 is the maximum). The gist of the method: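 Fluorescent capillary-electrophoresis detection of GAL4-UAS reporter mRNA defines the endpoint, with induction over DMSO-treated wells scored as activity. Transiently transfected human hepatoma HepG2 cells expressing exogenous NR–Gal4 proteins are exposed to test chemicals for 24 h.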
Sequence of human Retinoic Acid Receptor beta (RARb), RARB (gene 5915) (P10826 whole entry, looked up, the tested form may be a part): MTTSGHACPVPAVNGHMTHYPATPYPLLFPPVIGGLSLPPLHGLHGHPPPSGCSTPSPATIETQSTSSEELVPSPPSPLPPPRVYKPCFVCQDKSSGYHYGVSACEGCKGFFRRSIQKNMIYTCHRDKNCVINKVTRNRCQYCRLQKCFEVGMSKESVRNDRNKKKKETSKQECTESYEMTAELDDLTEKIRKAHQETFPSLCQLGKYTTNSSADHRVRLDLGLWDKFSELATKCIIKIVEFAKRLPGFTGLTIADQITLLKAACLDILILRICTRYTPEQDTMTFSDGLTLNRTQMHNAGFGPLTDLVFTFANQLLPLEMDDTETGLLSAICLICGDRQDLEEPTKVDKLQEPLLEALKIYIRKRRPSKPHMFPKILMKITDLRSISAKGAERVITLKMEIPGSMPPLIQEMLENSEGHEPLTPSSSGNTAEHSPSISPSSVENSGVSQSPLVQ

The target in test [9] is Retinoic acid receptor alpha (Homo sapiens) (UniProt P10276). Nature of the test: ATG_RARa_TRANS: Attagene TRANS-FACTORIAL HepG2 Assay for human Retinoic Acid Receptor alpha (RARa) (AID 2283005; active = hit-call score of the fitted dose curve at least 0.9, where 1 is the maximum). An outline of the steps:
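HepG2 transiently transfected with multiplex GAL4-UAS reporter units including a human RARa–GAL4 chimera; 24 h compound exposure. Reporter mRNA quantified by RT-PCR, 6-FAM labeling and capillary electrophoresis; gain of signal versus DMSO.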

Test [10] addresses human Retinoic Acid Receptor gamma (RARg), RARG (gene 5916) (UniProt P13631). Description: ATG_RARg_TRANS: Attagene TRANS-FACTORIAL HepG2 Assay for human Retinoic Acid Receptor gamma (RARg) (AID 2283009; active = hit-call score of the fitted dose curve at least 0.9, where 1 is the maximum). An outline of the steps:
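Readout: reporter transcript levels via RT-PCR, 6-FAM primer-extension labelling, HpaI digestion and capillary electrophoresis. Cells: HepG2 carrying transfected RARg-GAL4 chimera plus UAS reporter set. Dosing 24 h; DMSO negative control.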

Test [11] addresses human Peroxisome Proliferator-activated Receptor delta (PPARd), PPARD (gene 5467) (UniProt Q03181). Description: ATG_PPARd_TRANS: Attagene TRANS-FACTORIAL HepG2 Assay for human Peroxisome Proliferator-activated Receptor delta (PPARd) (AID 2283002; active = hit-call score of the fitted dose curve at least 0.9, where 1 is the maximum). An outline of the steps: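 HepG2 cells transiently transfected with GAL4-UAS multiplexed reporter units driven by exogenous chimeric NR-GAL4 proteins; 24 h compound exposure. Reporter mRNA measured by RT-PCR, 6-FAM primer extension, HpaI digestion and capillary electrophoresis; gain of signal fitted relative to DMSO.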

Test [12] addresses human RAR-related Orphan Receptor gamma (RORg), RORC (gene 6097) (UniProt P51449). Description: ATG_RORg_TRANS: Attagene TRANS-FACTORIAL HepG2 Assay for human RAR-related Orphan Receptor gamma (RORg) (AID 2283011; active = hit-call score of the fitted dose curve at least 0.9, where 1 is the maximum). The gist of the method:
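Chimeric RORg-Gal4 transactivation in transfected HepG2; 24 h exposure; RT-PCR/capillary electrophoresis readout of reporter mRNA, DMSO baseline.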

Test [13] deals with human RAR-related Orphan Receptor beta (RORb), RORB (gene 6096) (UniProt Q92753). Description: ATG_RORb_TRANS: Attagene TRANS-FACTORIAL HepG2 Assay for human RAR-related Orphan Receptor beta (RORb) (AID 2283010; active = hit-call score of the fitted dose curve at least 0.9, where 1 is the maximum). An outline of the steps:
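HepG2, transient MRTU transfection (GAL4-UAS reporters, exogenous NR-Gal4 chimeras); 24 h compound exposure; total RNA → RT-PCR → 6-FAM primer extension → HpaI digest → CE fluorescence. Positive direction vs DMSO baseline.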

Sequence of human Peroxisome Proliferator-activated Receptor delta (PPARd), PPARD (gene 5467) (Q03181 whole entry, looked up, the tested form may be a part): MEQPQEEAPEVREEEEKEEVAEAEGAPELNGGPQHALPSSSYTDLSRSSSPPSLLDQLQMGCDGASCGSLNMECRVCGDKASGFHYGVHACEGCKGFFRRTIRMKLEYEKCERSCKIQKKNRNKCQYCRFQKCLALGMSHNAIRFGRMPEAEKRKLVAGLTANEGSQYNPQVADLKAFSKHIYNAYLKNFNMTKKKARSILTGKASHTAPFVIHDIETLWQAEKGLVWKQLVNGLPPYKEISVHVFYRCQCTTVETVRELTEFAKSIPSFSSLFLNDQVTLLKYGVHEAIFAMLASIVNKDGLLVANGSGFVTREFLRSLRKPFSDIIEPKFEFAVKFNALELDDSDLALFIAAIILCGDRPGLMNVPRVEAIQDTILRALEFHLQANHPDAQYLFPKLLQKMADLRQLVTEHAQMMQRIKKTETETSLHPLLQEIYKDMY
Sequence of Cellular tumor antigen p53 (Homo sapiens) (P04637 whole entry, looked up): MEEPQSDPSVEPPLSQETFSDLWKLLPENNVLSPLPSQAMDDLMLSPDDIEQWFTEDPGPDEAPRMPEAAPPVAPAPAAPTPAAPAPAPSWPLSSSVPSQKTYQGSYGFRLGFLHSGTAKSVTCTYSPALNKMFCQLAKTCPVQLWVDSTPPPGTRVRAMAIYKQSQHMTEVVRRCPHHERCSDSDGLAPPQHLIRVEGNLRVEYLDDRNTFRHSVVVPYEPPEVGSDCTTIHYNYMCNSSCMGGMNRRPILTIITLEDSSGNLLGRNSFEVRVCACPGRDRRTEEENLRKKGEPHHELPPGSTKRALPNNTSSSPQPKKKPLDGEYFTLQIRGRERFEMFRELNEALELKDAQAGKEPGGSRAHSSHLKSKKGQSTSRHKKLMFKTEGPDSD
Sequence of human RAR-related Orphan Receptor beta (RORb), RORB (gene 6096) (Q92753 whole entry, looked up, the tested form may be a part): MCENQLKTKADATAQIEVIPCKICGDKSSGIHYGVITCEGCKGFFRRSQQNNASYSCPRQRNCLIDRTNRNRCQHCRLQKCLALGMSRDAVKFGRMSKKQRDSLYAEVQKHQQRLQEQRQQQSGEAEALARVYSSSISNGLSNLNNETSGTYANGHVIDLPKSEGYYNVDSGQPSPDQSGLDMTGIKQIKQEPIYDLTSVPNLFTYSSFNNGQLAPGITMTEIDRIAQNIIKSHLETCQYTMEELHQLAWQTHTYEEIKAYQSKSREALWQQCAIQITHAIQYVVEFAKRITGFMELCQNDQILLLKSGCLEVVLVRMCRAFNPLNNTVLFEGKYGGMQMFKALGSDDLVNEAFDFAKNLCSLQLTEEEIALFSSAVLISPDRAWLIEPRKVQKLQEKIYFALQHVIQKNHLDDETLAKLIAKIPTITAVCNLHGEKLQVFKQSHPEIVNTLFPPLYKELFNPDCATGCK
Sequence of human Retinoic Acid Receptor gamma (RARg), RARG (gene 5916) (P13631 whole entry, looked up, the tested form may be a part): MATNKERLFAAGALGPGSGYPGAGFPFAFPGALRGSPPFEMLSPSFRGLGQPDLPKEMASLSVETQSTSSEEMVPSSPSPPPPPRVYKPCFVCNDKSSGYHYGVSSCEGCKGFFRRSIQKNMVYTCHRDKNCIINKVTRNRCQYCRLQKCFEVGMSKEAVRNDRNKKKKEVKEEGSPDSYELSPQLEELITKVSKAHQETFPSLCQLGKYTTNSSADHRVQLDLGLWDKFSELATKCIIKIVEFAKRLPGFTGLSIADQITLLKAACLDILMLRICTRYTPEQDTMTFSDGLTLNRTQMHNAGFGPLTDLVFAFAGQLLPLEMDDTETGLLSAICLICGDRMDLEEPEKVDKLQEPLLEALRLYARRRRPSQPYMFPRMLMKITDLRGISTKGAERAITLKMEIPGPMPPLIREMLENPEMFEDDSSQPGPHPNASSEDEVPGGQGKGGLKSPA
Sequence of Retinoic acid receptor RXR-alpha (Homo sapiens) (P19793 whole entry, looked up, the tested form may be a part): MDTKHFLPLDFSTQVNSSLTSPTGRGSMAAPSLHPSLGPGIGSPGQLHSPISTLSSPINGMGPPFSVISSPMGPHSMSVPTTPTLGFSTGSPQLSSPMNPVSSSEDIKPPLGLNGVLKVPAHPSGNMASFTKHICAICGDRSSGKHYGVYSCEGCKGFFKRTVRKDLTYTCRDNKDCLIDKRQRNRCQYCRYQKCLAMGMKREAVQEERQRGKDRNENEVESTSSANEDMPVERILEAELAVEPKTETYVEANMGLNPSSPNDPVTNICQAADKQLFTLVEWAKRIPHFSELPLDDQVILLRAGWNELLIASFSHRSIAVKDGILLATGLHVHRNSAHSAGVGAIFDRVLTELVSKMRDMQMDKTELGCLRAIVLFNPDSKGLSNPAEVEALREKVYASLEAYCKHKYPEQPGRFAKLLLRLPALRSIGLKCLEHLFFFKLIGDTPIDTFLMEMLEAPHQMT
Sequence of Peroxisome proliferator-activated receptor gamma (Homo sapiens) (P37231 whole entry, looked up, the tested form may be a part): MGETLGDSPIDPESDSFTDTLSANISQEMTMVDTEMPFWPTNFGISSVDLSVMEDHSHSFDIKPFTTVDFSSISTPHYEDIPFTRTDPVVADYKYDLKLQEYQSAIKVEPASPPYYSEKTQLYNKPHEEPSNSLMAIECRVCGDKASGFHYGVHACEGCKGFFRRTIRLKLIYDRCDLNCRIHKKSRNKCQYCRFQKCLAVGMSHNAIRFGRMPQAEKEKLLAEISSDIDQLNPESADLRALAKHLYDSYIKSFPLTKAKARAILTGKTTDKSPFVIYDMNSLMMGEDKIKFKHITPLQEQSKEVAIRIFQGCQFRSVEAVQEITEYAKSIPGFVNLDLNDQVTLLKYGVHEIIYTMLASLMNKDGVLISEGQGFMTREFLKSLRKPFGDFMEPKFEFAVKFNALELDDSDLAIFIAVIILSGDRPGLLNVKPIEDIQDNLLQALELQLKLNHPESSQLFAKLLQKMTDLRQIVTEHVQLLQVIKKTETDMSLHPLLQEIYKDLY
Sequence of Retinoic acid receptor alpha (Homo sapiens) (P10276 whole entry, looked up, the tested form may be a part): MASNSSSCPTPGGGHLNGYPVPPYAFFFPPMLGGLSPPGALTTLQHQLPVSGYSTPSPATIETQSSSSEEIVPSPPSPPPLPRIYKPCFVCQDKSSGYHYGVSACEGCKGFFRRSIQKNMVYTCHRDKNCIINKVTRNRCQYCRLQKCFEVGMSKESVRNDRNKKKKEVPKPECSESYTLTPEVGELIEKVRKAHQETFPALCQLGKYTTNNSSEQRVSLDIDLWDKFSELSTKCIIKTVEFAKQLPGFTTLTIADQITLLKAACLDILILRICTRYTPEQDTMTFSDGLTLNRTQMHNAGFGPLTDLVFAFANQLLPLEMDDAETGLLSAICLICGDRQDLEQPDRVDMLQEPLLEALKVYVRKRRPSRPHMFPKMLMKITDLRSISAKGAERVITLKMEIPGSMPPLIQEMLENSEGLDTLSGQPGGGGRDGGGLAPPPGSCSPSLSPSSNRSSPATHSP
Sequence of human RAR-related Orphan Receptor gamma (RORg), RORC (gene 6097) (P51449 whole entry, looked up, the tested form may be a part): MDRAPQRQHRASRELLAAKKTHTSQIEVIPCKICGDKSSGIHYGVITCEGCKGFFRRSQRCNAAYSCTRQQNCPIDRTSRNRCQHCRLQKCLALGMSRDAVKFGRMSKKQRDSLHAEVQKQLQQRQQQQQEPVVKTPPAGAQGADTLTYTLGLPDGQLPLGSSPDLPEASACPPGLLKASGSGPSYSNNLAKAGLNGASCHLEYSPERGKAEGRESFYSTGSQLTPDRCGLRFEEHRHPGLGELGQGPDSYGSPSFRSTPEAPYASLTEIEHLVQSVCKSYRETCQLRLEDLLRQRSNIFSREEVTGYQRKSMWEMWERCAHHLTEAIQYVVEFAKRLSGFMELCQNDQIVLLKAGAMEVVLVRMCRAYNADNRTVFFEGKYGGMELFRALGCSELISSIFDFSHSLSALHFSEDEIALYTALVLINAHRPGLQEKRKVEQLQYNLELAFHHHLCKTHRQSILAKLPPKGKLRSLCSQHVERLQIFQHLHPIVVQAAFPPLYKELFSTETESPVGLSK

As for `CC(C)[C@H](C(=O)OC(C#N)c1cccc(Oc2ccccc2)c1)c1ccc(OC(F)F)cc1` (stereo partly specified), the outcome in [1], in test [2], in [3], in test [4], in test [5] and in test [7] was inactive. For the same compound, the half-maximal activity concentration (AC50) in test [6] was 0.693 µM (active).

With `O=S1OC[C@@H]2[C@H](CO1)[C@]1(Cl)C(Cl)=C(Cl)[C@@]2(Cl)C1(Cl)Cl` (stereo partly specified), the compound was classed as inactive in [1], in test [2], in [4], in [8], in test [9] and in test [10]. Also, the compound was called inactive in test [7]. Also, the results for the AC50 in test [3] and in test [6] were 100 µM (active) and 4.5 µM (active), respectively.

`CCC[CH2][Sn]([Cl])([Cl])[CH2]CCC`: the AC50 in test [1] is 1.99 µM (active); in [2], 0.315 µM (active); in test [3] it was 0.949 µM (active); in test [5] it was 0.73 µM (active). Also, the compound was classed as inactive in test [4] and in test [11].

On to `ClCc1ccccc1CCl`, for which the AC50 in [1] is 25.1 µM (active); in test [2], 8.19 µM (active); in [3], 21.2 µM (active); in [4], 50.7 µM (active); in [5] it was 2.49 µM (active); in test [7], 57.4 µM (active). In addition, the compound was called inactive in [8], in test [6] and in test [12].

With `CC(C)(C1CCC(O)CC1)C1CCC(O)CC1` (stereo unspecified), the outcome in [1], in test [2], in [3], in test [4], in test [8] and in test [6] was inactive. Besides, the compound was classed as inactive in test [7].

Turning to `Nc1cccnc1`, the compound was classed as inactive in [1], in test [2], in [3], in test [4], in [11] and in test [5]. Also, the compound was called inactive in [6] and in test [7].

Regarding `CCCCN(CCCCO)N=O`, the outcome in test [1], in test [2], in [3], in [4], in test [11] and in [5] was inactive. For the same compound, the outcome in test [6], in test [13] and in test [7] was inactive.

In the case of `O=C(NC(=O)c1c(F)cccc1F)Nc1cc(Cl)c(OC(F)(F)C(F)C(F)(F)F)cc1Cl` (stereo unspecified), the outcome in [1], in test [3], in [4], in test [5], in test [6] and in test [10] was inactive. The outcome in test [13] and in [7] was inactive. Moreover, in [2], the AC50 is 73 µM (active).

For the compound `Cc1cccc(C)c1NC(=O)CN1CCCC1=O`, the result in test [1], in test [2], in [3], in test [4], in test [8] and in [5] was inactive. The result in [6] and in test [7] was inactive.

For `O=C(NC(=O)c1c(F)cccc1F)Nc1cc(Cl)c(Oc2ncc(C(F)(F)F)cc2Cl)c(Cl)c1`, the compound was called inactive in test [1], in test [3], in [4], in test [11], in [5] and in test [6]. Moreover, the concentration at half-maximal activity (AC50) in test [2] was 31.9 µM (active).

Take `C[As+](C)(C)CC(=O)[O-]`: the call in [1], in test [2], in [3], in [4], in test [9] and in [6] was inactive. The result in test [10], in test [13] and in test [12] was inactive.

Turning to `Cc1cc(Cl)ccc1O`, the outcome in [1], in [3], in [4], in test [9], in test [5] and in test [6] was inactive. Moreover, the outcome in [7] was inactive. In addition, in test [2], the concentration at half-maximal activity (AC50) is 37.1 µM (active).

The term AC50 denotes the concentration giving half of the maximal activity seen.
